Experimental data taken from PubChem BioAssay AID1220 (Sanford-Burnham Center for Chemical Genomics, 2008).
Screen size: about 190,000 compounds; about 1,300 (0.68%) were called active. Rule as the data show it: active = inhibition above about 50%; inactive = the rest. The full list was thinned out, with actives kept by preference.

These molecules were tested against Mannose-6-phosphate isomerase (Homo sapiens) (UniProt P34949) (assay: human PMI inhibitors, high substrate, primary screen, biochemical, fluorescence intensity, high mannose 6-phosphate (AID 1220)). Conditions: recombinant PMI enzyme, coupled fluorescence intensity; at 20 µM; stronger effect = higher value.
Chain of Mannose-6-phosphate isomerase (Homo sapiens) (P34949 whole entry, looked up): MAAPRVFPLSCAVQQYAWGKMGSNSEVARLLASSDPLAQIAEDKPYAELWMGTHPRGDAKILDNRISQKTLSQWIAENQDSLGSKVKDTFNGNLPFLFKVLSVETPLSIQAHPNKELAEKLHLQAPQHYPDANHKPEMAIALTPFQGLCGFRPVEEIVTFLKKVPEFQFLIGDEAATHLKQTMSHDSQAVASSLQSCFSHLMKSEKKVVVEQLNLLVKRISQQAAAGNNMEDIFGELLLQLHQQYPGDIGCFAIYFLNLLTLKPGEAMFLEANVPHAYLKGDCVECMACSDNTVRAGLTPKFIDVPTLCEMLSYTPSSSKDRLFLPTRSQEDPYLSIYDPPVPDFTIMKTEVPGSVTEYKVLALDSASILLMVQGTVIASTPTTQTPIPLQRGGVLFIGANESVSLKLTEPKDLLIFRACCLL

inhibition, inactive:
COc1cc(C(=O)Oc2cccc(C)c2)cc(OC)c1OC 2.4%
O=c1n(-c2ccc(Br)cc2)cnn1-c1ncccc1[N+](=O)[O-] -0.4%
COc1ccc(N2CC(NC(=O)NCC(C)C)CC2=O)cc1 (stereo not drawn) 7.2%
CN=c1scc(-c2cccs2)n1/N=C/c1ccccc1O 14.7%
CCSc1nnc(NC(=O)CSc2nc(CC)nc3c2c(=O)n(C)c(=O)n3C)s1 6.7%
N#CC1=C(N)Oc2cc(O)ccc2C1c1cccs1 (stereo not drawn) 10.1%
COc1cc(C2C3=C(CCCC3=O)Nc3ccc4ncccc4c32)ccc1O (stereo not drawn) 27.4%
O=C(Nc1ccc2c(c1)OCCO2)c1ccc(Br)s1 -2.3%
CCN1C(=O)/C(=C/C=C2/Sc3ccccc3N2CCO)SC1=S 8.4%
COC(=O)c1c(C)[nH]c(O)c1C=Nc1ccc(C#N)cc1 1.7%
COc1ccccc1C(=O)N/N=C/c1cnc2ccccc2n1 -4.4%
CCN(CC)C(=S)SSC(=S)N(CC)CC 0.3%
CCOc1cc(N2CCOCC2)c(OCC)cc1NC(=O)CN1CCCC(C)C1 (stereo not drawn) 30.5%
COc1ccccc1N1CCN(C2=Nc3cccc4cccc2c34)CC1 27.3%
O=[N+]([O-])c1ccc(O)c(C=Nc2ccc3nc(-c4ccccc4)[nH]c3c2)c1 8.2%
COc1ccc(C)cc1NC(=O)c1ccoc1C 3.7%
N#C/C(=C\c1cn(Cc2ccccc2)c2ccccc12)C(=O)NCc1ccco1 15.2%
C=CCN1C(=NC(=O)CCC)SC2CS(=O)(=O)CC21 (stereo not drawn) -8.2%
CCCNCC1C(Oc2ccc(Cl)cc2)C(=O)N1c1ccccc1C (stereo not drawn) -6%
C/C(=C/C(=O)N1CCc2ccccc21)C(=O)O 2.1%
Cc1ccc(NC(=O)c2cc3c(s2)CCC3)cc1S(=O)(=O)N1CCOCC1 8.8%
C[C@]12CC[C@@H]3c4cc(O)c(O)cc4CC[C@H]3[C@@H]1CC[C@@H]2O 27.9%
COc1ccc(CC(=O)NC2CC(C)(C)NC(C)(C)C2)cc1 -9%
CC(=O)Nc1ccc(N=Cc2ccc(OCc3ccccc3)cc2)cc1 10.3%
N#CCC1c2ccccc2CCN1C(=O)Nc1cccc(Cl)c1 (stereo not drawn) 15.2%
CN(C)c1ccc(NC(=O)c2cn(-c3ccccc3)nc2-c2cccs2)cc1 13.7%

inhibition, active:
COc1cc(NC(=S)N2CCC(C(O)(c3ccccc3)c3ccccc3)CC2)cc(OC)c1 52.9%
CN1COc2ccc3ccccc3c2C1 67.8%
O=C(O)Cc1ccc(N=Cc2c(O)ccc3ccccc23)cc1 58.7%
O=C(O)Cn1c2c(c3ccccc31)CCCC2 58.5%
COC(=O)CN1C(=O)C2(C(C#N)=C(N)Oc3c2c(C)nn3-c2ccccc2)c2ccccc21 (stereo not drawn) 58.9%
CN(C)C=Nc1ccc2nn(-c3ccccc3)nc2c1 60.2%
O=C1CCCC2=C1C(c1ccc(O)c(O)c1)c1c(ccc3ncccc13)N2 (stereo not drawn) 52.9%
